About 2,000 (36%) of roughly 5,500 compounds were called active. Roughly 18% stayed inconclusive and do not appear here. No stated cut-off is given here; in the data, active means normalized growth mostly below about 0.91 (no sharp cut-off); inconclusive means no clear call, values can overlap the other calls; inactive means mostly above about 0.92. This is one part of the list.
Experiment: chemical genetic growth profiling, strain panel (AID 1159580);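 further: tested at 20 µM; growth read once vehicle control cultures reached saturation at 30 °C; 1 = growth at the plate median or of vehicle wells; lower values mean less growth of the strain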
Conditions: growth OD

Measured: normalized growth

CCCCCc1ccc(S(=O)(=O)Nc2cccnc2Oc2ccc(Cl)cc2)cc1
inactive: S. cerevisiae deletion strains, locus YAL013W, strain DEP1, active compounds read low 0.988 | S. cerevisiae deletion strains, locus YBR229C, strain ROT2, active compounds read low 1 | S. cerevisiae deletion strains, locus YDL101C, strain DUN1, active compounds read low 0.992 | S. cerevisiae deletion strains, locus YDL134C, strain PPH21, active compounds read low 0.994 | S. cerevisiae deletion strains, locus YDR150W, strain NUM1, active compounds read low 1 | S. cerevisiae deletion strains, locus YEL061C, strain CIN8, active compounds read low 1 | S. cerevisiae deletion strains, locus YGR078C, strain PAC10, active compounds read low 1 | S. cerevisiae deletion strains, locus YHR030C, strain SLT2, active compounds read low 0.965 | S. cerevisiae deletion strains, locus YHR087W, strain rtc3, active compounds read low 0.987 | S. cerevisiae deletion strains, locus YJL187C, strain SWE1, active compounds read low 0.998 | S. cerevisiae deletion strains, locus YJR043C, strain POL32, active compounds read low 0.988 | S. cerevisiae deletion strains, locus YJR075W, strain HOC1, active compounds read low 0.964 | S. cerevisiae deletion strains, locus YLR039C, strain RIC1, active compounds read low 0.951 | S. cerevisiae deletion strains, locus YLR058C, strain SHM2 (second series), active compounds read low 0.994 | S. cerevisiae deletion strains, locus YLR085C, strain ARP6, active compounds read low 1 | S. cerevisiae deletion strains, locus YLR262C, strain YPT6, active compounds read low 0.951 | S. cerevisiae deletion strains, locus YML094W, strain GIM5, active compounds read low 0.998 | S. cerevisiae deletion strains, locus YMR219W, strain ESC1, active compounds read low 0.996 | S. cerevisiae deletion strains, locus YMR263W, strain SAP30, active compounds read low 0.997 | S. cerevisiae deletion strains, locus YMR307W, strain GAS1, active compounds read low 0.992 | S. cerevisiae deletion strains, locus YNL128W, strain TEP1, active compounds read low 1.01 | S. cerevisiae deletion strains, locus YNL153C, strain GIM3, active compounds read low 1 | S. cerevisiae deletion strains, locus YNL298W, strain CLA4 (second series), active compounds read low 1.01 | S. cerevisiae deletion strains, locus YNL322C, strain KRE1, active compounds read low 0.995 | S. cerevisiae deletion strains, locus YNR030W, strain Alg12, active compounds read low 0.984 | S. cerevisiae deletion strains, locus YOL006C, strain TOP1, active compounds read low 0.986 | S. cerevisiae deletion strains, locus YPL055C, strain LGE1, active compounds read low 0.989 | S. cerevisiae deletion strains, locus YPL241C, strain CIN2, active compounds read low 1.08 | S. cerevisiae deletion strains, locus YPR135W, strain CTF4, active compounds read low 1.02 | S. cerevisiae strains, strain wild type, active compounds read low 1

Reference: PubChem BioAssay AID1159580 (chemical genetic matrix, 2015)
